phage Ecoli inh – E. coli growth loss with phage present. 360,000 compounds, 0.26% hits. growth absorbance. inhibition, % at 11.9 µM; in the data active = inhibition above about 11%
E coli growth-1 – counter-screen for AddAB inhibitors: E. coli growth inhibition; 330,000 compounds, 0.27% hits; E. coli V3065 growth, OD600 absorbance, 18 h; inhibition, % at 11.9 µM;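 active = inhibition above the campaign's mean inhibition across all tested compounds plus 3 SD, cut at about 9.9% in these data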;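 note: uninfected addAB+ strain grown without phage in ampicillin broth; 0% = DMSO wells and 100% = ciprofloxacin 0.95 µg/ml wells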
Tat export inh – blocks Tat-dependent protein export in E. coli; E. coli MC4100 TorA-mCherry Tat export, fluorescence; inhibition, % at 10 µM; 340,000 compounds, 0.036% hits; AID 488895;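 active = mean replicate inhibition at least 50% and at least half of replicates individually reaching 50%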;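 note: exported cargo escapes ClpAP degradation while cytoplasmic cargo is degraded and loses fluorescence; 0% = median of neutral control wells and 100% = median of NaSCN control wells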
E coli growth-2 – E. coli growth inhibition | Escherichia coli growth, OD600, 23 h; hits give low values | OD600 absorbance (concentration not given with the values) | 330,000 compounds, 0.21% hits | AID 1053175;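 active = OD600 absorbance below the run mean of sample wells minus 3.6 SD, in any replicate, cut at about 0.56 in these data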
AddAB inh – less growth of phage-infected E. coli with AddAB; AID 435030; 330,000 compounds, 0.29% hits; E. coli expressing H. pylori AddAB, absorbance growth; inhibition, % at 11.9 µM; in the data active = inhibition above about 12%;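 note: 0% = vehicle wells of infected cells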
AddAB confirm – growth loss of T4-infected E. coli expressing H. pylori AddAB, confirmed; E. coli V3065 expressing H. pylori AddAB, T4 phage, OD; T4 phage with gene 2 nonsense mutations; inhibition, % at 11.9 µM; shares compounds with AddAB inh; 880 compounds, 64% hits;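 active = mean inhibition above a set limit taken from the earlier primary screen, cut at about 13% in these data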;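 note: higher means less bacterial growth since AddAB block lets phage replicate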
RecBCD counter – reduces growth of phage-infected RecBCD+ E. coli, AddAB inhibitor counter-screen; shares compounds with AddAB inh; E. coli V66 + mutant T4 phage, OD growth; inhibition, % at 11.9 µM; 880 compounds, 73% hits; AID 488955;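 active = mean inhibition above the mean of solvent-only control wells plus 3 SD, cut at about 4% in these data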;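 note: optical density read after an 18 h incubation at 37 °C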
bact viab count – reduces bacterial viability, AddAB inhibitor counter-screen; inhibition, % at 11.9 µM; absorbance (AddAB counterscreen); 880 compounds, 35% hits; shares compounds with AddAB inh; AID 488956; in the data active = inhibition above about 25%
* = called active by the depositor. Sampled rows, rich in hits. Any-hit rate of the full collection: about 0.51%.

For CCCc1cc(C(=O)Nc2cc(C)on2)no1 the results were phage Ecoli inh 2.4, E coli growth-1 95.6*, Tat export inh 2.8, E coli growth-2 0.63, AddAB inh 99.7*, AddAB confirm 0.8, RecBCD counter 3.0 and bact viab count 2.7.
`CN(C)c1ccc(/C=[N+](\[O-])C(C)(C)C=NO)cc1` gave E coli growth-2 0.71.
Screening Nc1cccc([N+](=O)[O-])c1 returned phage Ecoli inh -1.5, E coli growth-1 3.0, Tat export inh -8.6, E coli growth-2 0.648 and AddAB inh 2.5.
`Oc1cc(-c2ccncc2)cc2cccnc12` gave phage Ecoli inh 2.7, E coli growth-1 -0.3, Tat export inh -1.4, E coli growth-2 0.676 and AddAB inh 1.9.
`CC(=O)OCC1=C(C(=O)O)N2C(=O)[C@@H](NC(=O)CSc3ccncc3)[C@H]2SC1` gave phage Ecoli inh 6.1, Tat export inh -7.7 and E coli growth-2 0.225*.
Screening O=C(NCc1ccco1)c1ccc([N+](=O)[O-])o1 returned phage Ecoli inh 8.4, E coli growth-1 9.5, Tat export inh -2.4, AddAB inh 34.6*, AddAB confirm 75.8*, RecBCD counter 6.6* and bact viab count 15.3.
Screening Cc1ccc(S(=O)(=O)NCc2ccc3[nH]c(C)cc3c2)cc1 returned phage Ecoli inh 1.8, E coli growth-1 3.1, Tat export inh 1.8, E coli growth-2 0.66 and AddAB inh 1.0.
For O=C(O)C1=CC(c2ccc(C(F)(F)F)cc2)CC(OCc2ccc(CO)cc2)O1 (stereo unspecified) the results were E coli growth-2 0.649.
CC=C(C)C(=O)Nc1cccc(C2=NOC3(C2)CC(C(N)=O)N(C(=O)CC#N)C3)c1 (stereo unspecified) was read as E coli growth-2 0.664.
COc1ccc(Cl)cc1C(=O)CSc1nc(N)cc(N)n1 was read as phage Ecoli inh 2.9, E coli growth-1 97.3*, Tat export inh 2.6, E coli growth-2 0.667, AddAB inh 98.4*, AddAB confirm -0.7, RecBCD counter -0.8 and bact viab count -3.3.
For Cc1occc1C(=O)N/N=C/c1c(O)ccc2ccccc12 the results were phage Ecoli inh 10.0, E coli growth-1 14.0*, Tat export inh 2.0, AddAB inh 17.3*, AddAB confirm 17.1*, RecBCD counter 15.8* and bact viab count 8.7.
CCCCCCCC[n+]1cccc2c3ccccc3ccc21 was read as phage Ecoli inh 7.3, E coli growth-1 1.8, Tat export inh 9.1, E coli growth-2 0.476* and AddAB inh 3.4.
For CC1CN(C(C)CO)C(=O)c2cc(NC(=O)Nc3ccc(C(F)(F)F)cc3)ccc2OC1CN(C)C(=O)Nc1ccc(C(F)(F)F)cc1 (stereo unspecified) the results were E coli growth-2 0.676.
`O=[N+]([O-])c1cccc(SSc2cccc([N+](=O)[O-])c2)c1` gave phage Ecoli inh 2.2, Tat export inh 3.0 and E coli growth-2 0.537*.
For O=C(Nc1cccc(NC(=O)c2cccs2)c1)c1ccc([N+](=O)[O-])o1 the results were phage Ecoli inh 10.6, E coli growth-1 16.2*, Tat export inh -13.4, E coli growth-2 0.409*, AddAB inh 27.3*, AddAB confirm 95.8*, RecBCD counter 9.4* and bact viab count 28.2*.
CCOC(=O)C1=C(C)NC2=C(C(=O)c3ccccc32)C1c1ccc([N+](=O)[O-])o1 (stereo unspecified) was read as phage Ecoli inh 6.0, E coli growth-1 12.5*, Tat export inh 0.6, E coli growth-2 0.627, AddAB inh 25.9*, AddAB confirm 32.3*, RecBCD counter 1.8 and bact viab count 14.7.
Screening C#CCOCCOCCOCCNc1nc(N2CCN(C(=O)C(CCCCN)n3cc(C(N)CC(C)C)nn3)CC2)nc(N2CCN(C(=O)C(Cc3ccc(O)cc3)n3cc(C(N)CC(C)C)nn3)CC2)n1 (stereo unspecified) returned E coli growth-2 0.664.
Screening O=C(N/N=C/C(Br)=C\c1ccccc1)c1ccc2nc[nH]c2c1 returned phage Ecoli inh 4.6, E coli growth-1 0.2, Tat export inh 9.0, AddAB inh 12.4*, AddAB confirm 1.2, RecBCD counter 1.7 and bact viab count -2.2.
`COCCN1C(=O)NC(c2cccc(C(F)(F)F)c2)C(C(=O)OC)C1C` (stereo unspecified) gave E coli growth-2 0.665.
CCn1cc(C(=O)O)c(=O)c2cc(F)c(N3CCN(C(=S)NC(=O)c4ccccc4Cl)CC3)cc21 was read as phage Ecoli inh 9.6, E coli growth-1 84.1*, Tat export inh -1.4, E coli growth-2 0.075*, AddAB inh 98.0*, AddAB confirm 101.8*, RecBCD counter 100.0* and bact viab count 101.8*.
N#Cc1c(NC(=O)c2ccccc2)sc2c1CCC2 was read as phage Ecoli inh 2.7, E coli growth-1 1.0, Tat export inh -6.1, E coli growth-2 0.732 and AddAB inh 5.3.
For Cn1c(/C=C/c2ccc([N+](=O)[O-])o2)nc2ccccc2c1=O the results were E coli growth-1 79.1*, Tat export inh -2.4, E coli growth-2 0.442*, AddAB inh 62.8*, AddAB confirm 99.2*, RecBCD counter 28.9* and bact viab count 100.0*.
O=C(Oc1c(CN2CCOCC2)cc(Cl)c2cccnc12)c1ccccc1 was read as phage Ecoli inh 2.7, E coli growth-1 -2.2, Tat export inh 15.9, E coli growth-2 0.676 and AddAB inh -3.2.
`O=C1NCCO1` gave phage Ecoli inh 3.6, E coli growth-1 101.4*, Tat export inh -0.5, AddAB inh 100.2*, AddAB confirm 0.4, RecBCD counter -0.5 and bact viab count -3.0.

Screening data deposited in PubChem by several laboratories.
